# Measurements reported in PubChem BioAssay.
# Records with an inconclusive call do not appear. Activity calls are given as the source filed them. Unless noted, the rule behind the calls is not given here.
# Legend:
# [1] = viability loss in pontine glioma line – cell-based, SU-DIPG-XXV, MIPE5.0, CellTiter-Glo, qHTS, dose response (AID 1347065; cut-off not given, nearly all actives have AC50 up to about 26 µM;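 note: cells exposed to compound for 48 hours before ATP readout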); conditions: CellTiter-Glo ATP luminescence
# [2] = JHH-DIPG-1 glioma cell viability, MIPE5.0 library, CellTiter-Glo luminescence, qHTS (AID 1347067; cut-off not given, nearly all actives have AC50 up to about 26 µM;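 note: cells exposed to compound for 48 hours before readout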); conditions: JHH-DIPG-1 glioma viability, CellTiter-Glo ATP luminescence
# [3] = compounds altering HSF1 focus formation in cells – imaging, Selleck Cancer Library (AID 1347162; in the data active = plate-normalised HSF1 focus index below about 0.46); conditions: human cells, HSF1 nuclear foci imaging, at 10 µM; SSMD: measured here: HSF1 foci SSMD mean; cell count: measured here: cell number; plate-normalised HSF1 focus index: stronger effect = lower value
# [4] = viability loss in pontine glioma line – cell-based, SU-DIPG-XIII, MIPE4.0, CellTiter-Glo, qHTS, dose response (AID 1347061; cut-off not given, nearly all actives have AC50 up to about 37 µM;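 note: cells exposed to compound for 48 hours before readout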); conditions: CellTiter-Glo ATP luminescence
# [5] = growth inhibition of DIPG cells – cell-based, MIPE4.0 library, CellTiter-Glo luminescence, qHTS (AID 1347066; cut-off not given, nearly all actives have AC50 up to about 30 µM;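 note: cells exposed to compound for 48 hours before readout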); conditions: SU-DIPG-VI viability, CellTiter-Glo ATP luminescence
# [6] = viability loss in pontine glioma line – cell-based, SU-DIPG-XIII, MIPE5.0, CellTiter-Glo, qHTS, dose response (AID 1347064; cut-off not given, nearly all actives have AC50 up to about 23 µM;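 for AC50: cells exposed to compound for 48 hours before the viability read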); conditions: CellTiter-Glo ATP luminescence
# [7] = growth inhibition of DIPG cells – cell-based, MIPE5.0 library, qHTS (AID 1347068; cut-off not given, nearly all actives have IC50 up to about 30 µM;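 for IC50: cells exposed to compound for 48 hours before viability readout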); conditions: SU-DIPG-XXV viability
# [8] = compounds altering circadian rhythm period length – cell-based, LOPAC library, luminescence reporter (AID 2774); conditions: circadian reporter cells, at 7 µM, actives lie on both sides;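 note: values are relative to mean of DMSO wells on each plate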
# [9] = compounds altering viability of human ES cells (AID 493140); conditions: human embryonic stem cell survival screen; stronger effect = higher value;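 note: cells exposed to compounds for four days before counting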
structure (smiles),measurement,setting,value
COc1cc(Nc2c(C#N)cnc3cc(OCCCN4CCN(C)CC4)c(OC)cc23)c(Cl)cc1Cl,AC50,[1],13.2 µM (active)
same,AC50,[2],11.8 µM (active)
same,SSMD,[3],-18.3
same,cell count,[3],5030
same,plate-normalised HSF1 focus index,[3],0.345 (active)
CN(c1nccc(=O)[nH]1)C1CCN(c2nc3ccccc3n2Cc2ccc(F)cc2)CC1,outcome,[4],inactive
same,outcome,[5],inactive
Cc1c(C)c2c(c(C)c1O)CCC(C)(COc1ccc(CC3SC(=O)NC3=O)cc1)O2 (centres undefined),outcome,[6],inactive
same,outcome,[5],inactive
same,outcome,[2],inactive
same,outcome,[7],inactive
COC(=O)C1=C(C)NC(C)=C(C(=O)OCCN2CCN(C(c3ccccc3)c3ccccc3)CC2)C1c1cccc([N+](=O)[O-])c1 (centres undefined),AC50,[6],8.33 µM (active)
same,AC50,[1],5.9 µM (active)
same,outcome,[5],inactive
same,AC50,[2],13.2 µM (active)
same,IC50,[7],8.33 µM (active)
CC=CC1=C(C(=O)O)N2C(=O)[C@@H](NC(=O)[C@H](N)c3ccc(O)cc3)[C@H]2SC1,outcome,[5],inactive
CCCCCCOC(=O)NC(=N)c1ccc(NCc2nc3cc(C(=O)N(CCC(=O)OCC)c4ccccn4)ccc3n2C)cc1,AC50,[5],26.4 µM (active)
same,outcome,[7],inactive
O=C(O)c1nc(=O)[nH]c(=O)[nH]1,outcome,[6],inactive
same,outcome,[1],inactive
same,outcome,[5],inactive
same,outcome,[2],inactive
same,outcome,[7],inactive
Clc1cccc(C(c2ccc3nc[nH]c3c2)n2ccnc2)c1 (centres undefined),outcome,[6],inactive
same,outcome,[1],inactive
same,outcome,[2],inactive
same,outcome,[7],inactive
CN1C[C@H]2c3ccccc3Oc3ccc(Cl)cc3[C@@H]2C1,outcome,[4],inactive
same,outcome,[5],inactive
COc1cccc(N(C)C(=S)Oc2ccc3c(c2)CCCC3)n1,outcome,[4],inactive
O=C(CS(=O)Cc1ccco1)NC/C=C\COc1cc(CN2CCCCC2)ccn1 (centres undefined),outcome,[5],inactive
CC(=O)O[C@@]12CO[C@@H]1C[C@H](O)[C@@]1(C)C(=O)[C@H](O)C3=C(C)[C@@H](OC(=O)[C@H](O)[C@@H](NC(=O)OC(C)(C)C)c4ccccc4)C[C@@](O)([C@@H](OC(=O)c4ccccc4)[C@H]21)C3(C)C,outcome,[6],inactive
same,AC50,[1],0.00209 µM (active)
same,outcome,[2],inactive
same,outcome,[7],inactive
CCCCC(CC)COC(=O)C(C#N)=C(c1ccccc1)c1ccccc1 (centres undefined),outcome,[5],inactive
same,outcome,[7],inactive
C=CCc1cc(OC)c(O)c(C(=O)NCCO)c1,outcome,[4],inactive
same,outcome,[5],inactive
COC(=O)[C@@H](N)Cc1ccc(O)c(O)c1,period change,[8],0.105 h (inactive)
Nc1cccc2c1CN(C1CCC(=O)NC1=O)C2=O (centres undefined),SSMD,[3],2.07
same,cell count,[3],6670
same,plate-normalised HSF1 focus index,[3],1.11 (inactive)
O=C(O)CN(CCOCCOCCN(CC(=O)O)CC(=O)O)CC(=O)O,period change,[8],0.1 h (inactive)
NC(N)=NCCC[C@H](N)C(=O)O,period change,[8],-0.2 h (inactive)
C(=C\c1ccccc1)/CN1CCN(C(c2ccccc2)c2ccccc2)CC1,period change,[8],0.12 h (inactive)
same,survival,[9],11.3 (inactive)
CCCCCCCCCCCCCCC[C@H](O)[C@@H](N)CO,survival,[9],80 (inactive)
CC(=O)[C@@]1(O)CC[C@H]2[C@@H]3CCC4=CC(=O)CC[C@]4(C)[C@H]3CC[C@@]21C,period change,[8],0.035 h (inactive)
COc1ccc(CCN(C)CCCC(C#N)(c2cc(OC)c(OC)c(OC)c2)C(C)C)cc1OC (centres undefined),period change,[8],-0.105 h (inactive)
CCN1CCc2nc(N)oc2CC1,period change,[8],0.015 h (inactive)
C[C@]12CCC(=O)C=C1CC[C@@H]1[C@@H]2CC[C@@]2(C)[C@H]1CC[C@]2(O)C(=O)CO,period change,[8],-0.335 h (inactive)
C[N+](C)(C)CCOC(=O)CCC(=O)OCC[N+](C)(C)C,period change,[8],0.025 h (inactive)
O=C(O)CP(=O)(O)O,period change,[8],0.02 h (inactive)
Cc1nc2c([nH]1)c(=O)n(C)c(=O)n2Cc1ccco1,period change,[8],0.08 h (inactive)
N[C@@H](COP(=O)(O)O)C(=O)O,period change,[8],0.04 h (inactive)
CSc1ccc(C(=O)c2[nH]c(=O)[nH]c2C)cc1,period change,[8],0.015 h (inactive)
CCNC(=O)N1CCN(CCCC(c2ccc(F)cc2)c2ccc(F)cc2)CC1,period change,[8],-0.05 h (inactive)
N[C@@H](CC(=O)O)C(=O)O,period change,[8],0.065 h (inactive)
OCCN1CCN(CC/C=C2/c3ccccc3Sc3ccc(C(F)(F)F)cc32)CC1,period change,[8],-0.1 h (inactive)
same,survival,[9],3.17 (inactive)
CC(=O)Oc1cc(C(F)(F)F)ccc1C(=O)O,survival,[9],9.25 (inactive)
CC1=C(CC(=O)O)c2cc(F)ccc2/C1=C\c1ccc(S(C)(=O)=O)cc1,period change,[8],0.07 h (inactive)
